These compounds were tested on Bacteroides stercoris (assay: growth AUC relative to DMSO control (median of replicates) (fraction); higher = more growth (less inhibition), active = hit call of the paper). Conditions: 20 µM; 24 h;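 active = AUC reduced over 20% with Padj below 0.05 in at least 2 of 3 replicates; inactive = otherwise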.
Method in brief: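 Gut bacterial monocultures were grown anaerobically at 37 °C in mGAM from a starting OD600 of 0.05 with 20 µM compound (1% DMSO), in round-bottom 96-well plates under pierced gas-permeable seals, and OD600 was read hourly for 24 h. With the minimum OD set to 0, area under the growth curve was normalised to the plate median of solvent-only wells, or to row and column medians on the industrial chemical plate. Each value is the median of three biological replicates grown on separate days.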

Compound	growth AUC
CC(C)c1cccc2c(=O)c3ccccc3sc12	1.21 (inactive)
CP(=O)(O)CCC(=O)O	1.01 (inactive)
ClC(COCC(Cl)C(Cl)(Cl)Cl)C(Cl)(Cl)Cl (centres undefined)	0.952 (inactive)
CCc1cccc(C)c1N(C(=O)CS(=O)(=O)[O-])C(C)COC.[Na+] (centres undefined)	0.951 (inactive)
COCC(=O)N(c1c(C)cccc1C(=O)O)C(C)C(=O)O (centres undefined)	0.917 (inactive)
COC(=O)C(C)Oc1ccc(Oc2ccc(C(F)(F)F)cn2)cc1 (centres undefined)	1.23 (inactive)
O=S(Cc1ccc(Cl)cc1)c1ccc(Cl)cc1 (centres undefined)	0.964 (inactive)
O=C(O)c1ccc(Cl)cc1Cl	0.959 (inactive)
Nc1ccc(S(=O)(=O)Nc2cnc3ccccc3n2)cc1	1.01 (inactive)
COC(=O)c1ccc(CNS(C)(=O)=O)cc1S(=O)(=O)NC(=O)Nc1nc(OC)cc(OC)n1	0.871 (inactive)
CC(C)(NC(=O)NCc1ccccc1Cl)c1ccccc1	0.951 (inactive)
CCC(C)Nc1nc(N)nc(Cl)n1 (centres undefined)	1.16 (inactive)
Cc1cccc(C)c1N(C(=O)CCl)C1CCOC1=O (centres undefined)	1.1 (inactive)
CC(C)(NC(=O)C(Br)C(C)(C)C)c1ccccc1 (centres undefined)	0.766 (inactive)
O=C(O)Cc1cccc2ccccc12	0.963 (inactive)
NC(Cn1cncn1)C(=O)O (centres undefined)	1.01 (inactive)
CCc1nc2ncnn2c(N)c1CCCCCC(=O)O.Cl	1.14 (inactive)
Cn1cc(C(=O)Nc2ccccc2-c2cc(F)c(F)c(F)c2)c(C(F)F)n1	0.931 (inactive)
NC(=O)Cc1cccc2ccccc12	1.15 (inactive)
CC(C)c1ccccc1	1.02 (inactive)

Compound	growth AUC
CCCCCCCCSCCO	0.918 (inactive)
CN(C)C(=O)Nc1ccc(Cl)c(Cl)c1	1.08 (inactive)
c1ccc(Nc2ccccc2)cc1	0.951 (inactive)
CC1=C(C(=O)Nc2ccccc2)CCCO1	0.951 (inactive)
CCOC(=O)C(C)Oc1ccc(Oc2nc3ccc(Cl)cc3o2)cc1 (racemic)	0.898 (inactive)
O.O=C(Nc1ccc([N+](=O)[O-])cc1Cl)c1cc(Cl)ccc1O	0.00906 (active)
CN(C)C(N)=O	1.05 (inactive)
COC(=O)c1c(Cl)nn(C)c1S(=O)(=O)NC(=O)Nc1nc(OC)cc(OC)n1	1 (inactive)
N#Cc1ccccc1NC(=O)c1snc(Cl)c1Cl	1.15 (inactive)
COCC(=O)N(c1c(C)cccc1C)C(C)C(=O)O (centres undefined)	1.13 (inactive)
COCCN(C(=O)CO)c1c(C)cccc1C(=O)O	1.03 (inactive)
CNC(=O)Nc1nc2ccccc2s1	1.1 (inactive)
O=C(O)COc1ccc(Cl)c2cccnc12	1.14 (inactive)
CC(C)([CH2][Sn]([CH2]C(C)(C)c1ccccc1)([CH2]C(C)(C)c1ccccc1)[O][Sn]([CH2]C(C)(C)c1ccccc1)([CH2]C(C)(C)c1ccccc1)[CH2]C(C)(C)c1ccccc1)c1ccccc1	0.969 (inactive)
CN(C)C(=O)Nc1ccc(Oc2ccc(Cl)cc2)cc1	0.819 (inactive)
CCc1ccc(O)cc1	1.24 (inactive)
Cc1nn(C)c(F)c1C(=O)Nc1ccccc1C(C)CC(C)C (centres undefined)	1.04 (inactive)
CCc1cccc(C)c1NC(=O)C(=O)O	0.999 (inactive)
CCCCC(CC)COC(=O)COc1ccc(Cl)cc1C (centres undefined)	0.983 (inactive)

— the supplement of paper PMC12669032
